Screening data as filed in PubChem.
NALP1 inh: inhibitors of NALP1 inflammasome in yeast; S. cerevisiae NALP1/ASC/caspase-1 growth, X-gal OD620, 72 h; AID 2071; inhibition, % at 10 µM; actives 0.61% (n = 280,000); in the data active = inhibition mostly above about 24%, no sharp cut-off; inactive = mostly below about 32%
tim10-1 inh: growth inhibitors of tim10-1 mutant yeast; AID 463190; actives 2.2% (n = 330,000); inhibition, % at 20 µM; S. cerevisiae tim10-1 ts strain growth, BacTiter-Glo, 24 h;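 active = inhibition of at least 40%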;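 also: mutant grown at 25 °C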
NALP3 yeast inh: blocks the NALP3 inflammasome reconstituted in yeast; Yeast reconstituted NLRP3/ASC/caspase-1, beta-gal luminescence, 24 h; inhibition, % at 10 µM; actives 0.39% (n = 330,000);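 active = inhibition of 50% or more; inactive = inhibition below 50%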
TIM10 inh: inhibits growth of TIM10 yeast strain; inhibition, % at 10 µM; AID 463195; actives 1.4% (n = 330,000); S. cerevisiae TIM10 strain growth, BacTiter-Glo luminescence, 24 h;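 active = inhibition of 40% or more at the single tested concentration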;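 also: wild-type TIM10 isogenic control strain grown at permissive 25 °C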
PfHsp90 yeast 2: reduces growth (ATP signal) of yeast expressing P. falciparum Hsp90; actives 0.32% (n = 310,000); AID 504621; inhibition, % at 9.4 µM; S. cerevisiae expressing PfHsp90, BacTiter-Glo ATP, 48 h; yeast lacking PDR1 and PDR3 efflux regulators;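 active = every replicate shows inhibition above about 80%, whatever the replicate mean, limit read from the data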
tim23-1 inh: tim23-1 yeast growth inhibition | S. cerevisiae tim23-1 growth, BacTiter-Glo luminescence, 24 h | inhibition, % at 20 µM | actives 1.3% (n = 330,000) | AID 463212;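 active = growth inhibition of the mutant yeast at or above 50%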;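 also: temperature-sensitive mutant grown at 25 °C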
tim10-1 conf: confirmation of tim10-1 mutant yeast growth inhibitors. shares compounds with tim10-1 inh. S. cerevisiae tim10-1 ts strain growth, BacTiter-Glo, 24 h. inhibition, % at 20 µM. actives 56% (n = 7,400);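 active = inhibition of yeast growth at or above a set limit in either of two repeat tests at 20 µM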;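 also: tim10-1 mutant grown at permissive 25 °C to find synthetic lethal compounds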
Numbers stand for hits; i = inactive; nt = no result shown. Compounds with a hit are over-represented: about 4.2% of the library has one in this group of screens.

SMILES	NALP1 inh	tim10-1 inh	NALP3 yeast inh	TIM10 inh	PfHsp90 yeast 2	tim23-1 inh	tim10-1 conf
COC(=O)CCCC(=O)NC1CCCc2c1cnn2-c1ccc(F)cc1F (stereo not given)	i	i	i	i	i	i	nt
CCOc1cccc(/C=N/NC(=S)Nc2ccccc2[N+](=O)[O-])c1O	i	46	i	i	i	i	i
CCOC(=O)c1nnn2c1nc(Nc1cccc(C(F)(F)F)c1)c1ccccc12	nt	i	i	i	nt	i	nt
CCc1ccc(N(CC)C(=O)c2cn(C)c(=O)c3ccccc23)cc1	i	i	i	i	i	i	nt
CCc1ccc2c(c1)C1(C(=O)N2)N2CCCC2C(C(=O)c2ccc3ccccc3c2)C12C(=O)Nc1ccccc12 (stereo not given)	i	i	i	i	i	i	nt
COc1ccc2occ(C(=O)c3ccccc3)c2c1	i	i	i	i	i	i	nt
c1ccc(-c2cc(-c3nnco3)c3ccccc3n2)nc1	i	40	i	i	nt	i	i
CCSc1ccccc1C(=O)N1CCCC1	i	i	i	i	nt	i	nt
COc1ccccc1NC(=O)CN1CCN(CC(=O)Nc2ccc(Cl)c(C(F)(F)F)c2)CC1	i	nt	nt	nt	i	nt	nt
CCCCc1ccc(NC(=S)NCC2CCCO2)cc1 (stereo not given)	i	45.1	i	i	i	i	33.5
Cc1ccc(C)c(NC(=S)NNC(=O)c2csc(C(C)C)c2)c1	i	40	i	i	nt	i	34
CCOC(=O)N1CCN(Cc2cc(Cl)c3cccnc3c2O)CC1	i	46.8	i	i	nt	i	i
OCC1(Cc2cccc(Cl)c2)CCCN(Cc2ccc3cc(F)ccc3n2)C1 (stereo not given)	i	47.9	i	i	i	i	i
CCCCCCCCCCCC1=C(O)C(=O)C=C(O)C1=O	nt	nt	nt	nt	i	nt	nt
Cc1cccc(Nc2ncccc2C(=O)NCc2cccs2)c1C	i	52	i	i	i	i	34
CCOC(=O)N1CCN(S(=O)(=O)c2ccc(C(=O)NNc3nc4cc(C)cc(C)c4s3)cc2)CC1	i	42	i	i	i	i	i
Cc1cc(NCc2ccncc2)ccc1Br	i	i	i	i	i	i	nt
COc1ccc(CC(=O)O/N=C(\N)c2ccccn2)cc1OC	i	i	i	i	i	i	nt
COc1cccc2sc3ccc(C#CC4(O)CCCCC4)cc3c(=O)c12	i	41	i	i	i	i	i
CC(=O)c1ccc(OC(=O)CCc2ccccc2)cc1	i	i	i	i	i	i	nt
CCCN1CCN(CCCNC(=O)C2CCCN(c3nc4ccc(OCC)cc4s3)C2)CC1 (stereo not given)	i	i	i	i	i	i	nt
N#CCCN1CCN(C(=S)c2ccc(-c3ccc(Cl)cc3)o2)CC1	i	45	i	i	nt	i	i
C=C1CCC[C@]2(C)C[C@H]3OC(=O)C(CNC(CC)CO)[C@H]3CC12 (stereo not given in full)	i	52	i	i	i	i	45
CC(/C=N/NC(=O)Cc1cccs1)=C\c1ccccc1	i	i	i	i	i	i	nt
O=C1NCCN1CCN1C(=O)c2ccccc2NC1c1ccccc1 (stereo not given)	nt	i	i	i	i	i	nt
SMILES	NALP1 inh	tim10-1 inh	NALP3 yeast inh	TIM10 inh	PfHsp90 yeast 2	tim23-1 inh	tim10-1 conf
Cc1ccc2nc(SCC(=O)Nc3cc(C(C)(C)C)nn3-c3ccccc3)[nH]c2c1	i	44	i	i	i	i	i
CN1CCN(C2Cc3ccccc3Sc3ccc(Cl)cc32)CC1 (stereo not given)	nt	52	i	i	i	i	36
CCCCn1c(N)c(N(CCOC)C(=O)c2c(-c3ccccc3)noc2C)c(=O)[nH]c1=O	nt	i	i	i	nt	i	nt
Brc1ccc(-c2nnc(-c3cccnc3)c3conc23)cc1	nt	51	i	i	nt	i	i
O=C(NNc1cccc(Cl)n1)Nc1ccc(F)cc1	i	i	i	i	nt	i	nt
CCOC(=O)C1=C(CC)Nc2ccccc2N/C1=N\S(=O)(=O)c1cc(Br)ccc1Br	i	i	i	i	i	i	nt
CCC(C(=O)N/N=C(\C)c1cccnc1)c1ccccc1 (stereo not given)	i	i	i	i	i	i	nt
CCCCNC(=O)CCCCCNS(=O)(=O)c1ccc(Br)cc1	i	i	i	i	i	i	nt
COc1cccc(CNC(=O)c2ccc(NC(=O)C3=CSCCO3)cc2)c1	i	45	i	i	i	i	i
CCCc1ccc(-c2c(C)sc(N)c2C#N)cc1	i	68	i	i	i	i	49
CC1(C)CC(=O)c2sc(NC(=O)CCS(=O)(=O)c3ccccc3)nc2C1	i	46	i	i	i	i	37
Cc1nc2sccn2c(=O)c1S(=O)(=O)N1CCN(c2cccc(C(F)(F)F)c2)CC1	i	41.8	i	i	i	i	i
CSc1ncc(Cl)c(C(=O)Nc2nnc(SC/C=C/c3ccccc3)s2)n1	i	42	i	i	nt	i	39
COCCN1Cc2cccc(C(=O)Nc3ccc(C)cc3)c2C1=O	i	43	i	i	i	i	i
CN(C)C(=O)C(NC(=O)c1ccccc1)=C(Cl)Cl	i	i	i	i	i	i	nt
COC(=O)c1cc(S(=O)(=O)N2CCN(c3cccc(C)c3C)CC2)c[nH]1	i	51	i	i	i	i	30
O=C(Nc1ccc(Br)cc1)c1cccc2c1C(=O)N(C1CCCCC1)C2	i	55	i	i	i	i	i
Cc1cccc(-c2oc3ccccc3c2C#CCCO)c1	i	45	i	i	i	i	i
CCN(CC)CCN(C(=O)c1ccc2ccccc2c1)c1nc2ccc(OC)cc2s1	i	49	i	i	i	i	i
COc1cc2ccccc2cc1C(=O)N(CCN(C)C)c1nc2c(OC)ccc(OC)c2s1	i	46.3	i	i	i	i	i
O=C(Cc1cccc(C(F)(F)F)c1)OCC(=O)N1CCN(S(=O)(=O)c2ccc(Cl)cc2)CC1	nt	47	i	i	i	i	i
C/C(CC(=O)Nc1ccc(C)c(Cl)c1)=N\NC(=O)Cc1ccccc1	i	i	i	i	i	i	nt
CCc1ccc(NC(=O)c2sc3nc4n(c(=O)c3c2C)CCC4)cc1	i	44	i	i	i	i	i
O=C1C=C(NC(=O)Nc2ccc(Cl)c(Cl)c2)CCC1	i	43	i	i	i	i	46
COC(=O)c1c(NC(=O)Cn2cnc([N+](=O)[O-])n2)sc2c1CCC(C)C2 (stereo not given)	i	50	i	i	i	i	i
CCN(CC)C(=O)CSc1ncnc2sc(-c3ccccc3)cc12	i	45.9	i	i	nt	i	i
Cc1nn(-c2ccc3ccccc3c2)c(=O)c2ccccc12	i	40	i	i	i	i	i
